From PubChem
Compounds with a hit are over-represented: about 9.2% of the library has one in this group of screens.
NPC1 promoter act: qHTS Assay for NPC1 Promoter Activators | Potency, µM (titrated, usually from 9.22 µM), hits mostly activators | 2.4% of 320,000 active | Huh7 NPC1 promoter luciferase reporter, 24 h; further: nearly all actives have a fitted effect of over 60% in size
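Compounds in DMSO were transferred onto Huh7 NPC1-luciferase reporter cells pre-incubated 2 h; after 24 h at 37 °C, Amplite reagent was dispensed and luminescence recorded 10 min later.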
ELG1 DNA repair: qHTS screen for small molecules that inhibit ELG1-dependent DNA repair in human embryonic kidney (HEK293T) cells expressing luciferase-tagged ELG1. 2.3% of 330,000 active. Potency, µM (highest dose often 46.1 µM), actives largely listed as inhibitors. HEK293T ELG1-luciferase reporter, luminescence, 16 h; DNA damage induced by 5-fluorouridine; further: nearly all actives have a fitted effect of over 55% in size
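HEK293T cells expressing luciferase-tagged ELG1 (2,000/well) received 5-Fluorouridine plus compound or DMSO for 16 hr at 37 °C. Luciferase was read by ONE-Glo luminescence after 30 min at room temperature.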
ELG1 genotoxic: qHTS screen for small molecules that induce genotoxicity in human embryonic kidney (HEK293T) cells expressing luciferase-tagged ELG1; HEK293T ELG1-luciferase reporter, luminescence, 16 h; Potency, µM (top dose mostly 46 µM), actives largely listed as activators; 1.3% of 330,000 active; AID 504466, 2011; further: nearly all actives have a fitted effect of over 60% in size
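Luminescence read-out: rising ELG1-luciferase signal, reflecting elevated ELG1 protein under genetic stress, flags genotoxic compounds. Cells were treated for 16 hr at 37 °C before ONE-Glo detection.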
SMN2 splice up: qHTS Assay for Enhancers of SMN2 Splice Variant Expression; HEK293 SMN2-luciferase splicing reporter, luminescence, 30-36 h; Potency, µM (highest dose often 46.1 µM), usual class: activators; 2.8% of 210,000 active; further: nearly all actives have a fitted effect of over 55% in size
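qHTS luciferase splicing reporter: luminescence rises when SMN2 exon 7 is included in transfected HEK293 cells. Compound exposure lasted 30-36 h at 37C, with 4.5 mM final sodium butyrate as control, followed by a ONE-Glo read.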
FLuc modulator: qHTS profiling assay for firefly luciferase inhibitor/activator using purifed enzyme and Km concentrations of substrates (counterscreen for miR-21 project); Luciferin 4-monooxygenase (Photinus pyralis), P08659; purified FLuc, Km substrates, luminescence inhibition; Potency, µM (top dose mostly 57.5 µM), usual class: inhibitors; 6.9% of 360,000 active; AID 588342, 2011; further: nearly all actives have a fitted effect of over 55% in size
Target sequence (P08659 whole entry, looked up): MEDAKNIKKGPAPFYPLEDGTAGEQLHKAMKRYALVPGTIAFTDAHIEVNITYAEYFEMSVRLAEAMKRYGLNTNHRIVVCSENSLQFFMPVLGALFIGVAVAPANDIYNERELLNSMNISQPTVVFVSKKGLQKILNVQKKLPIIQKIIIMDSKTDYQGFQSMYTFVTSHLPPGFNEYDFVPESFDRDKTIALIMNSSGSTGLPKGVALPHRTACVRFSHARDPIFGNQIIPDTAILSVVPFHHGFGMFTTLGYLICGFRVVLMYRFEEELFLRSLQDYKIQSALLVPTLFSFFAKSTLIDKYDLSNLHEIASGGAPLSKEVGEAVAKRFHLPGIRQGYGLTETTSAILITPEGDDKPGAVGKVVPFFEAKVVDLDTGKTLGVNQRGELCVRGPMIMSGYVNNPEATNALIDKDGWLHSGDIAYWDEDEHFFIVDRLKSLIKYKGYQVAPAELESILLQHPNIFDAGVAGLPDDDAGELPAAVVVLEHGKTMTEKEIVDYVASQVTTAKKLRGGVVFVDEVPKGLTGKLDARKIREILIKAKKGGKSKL
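Purified P. pyralis luciferase (10nM final) with 10uM D-luciferin and 10uM ATP (Km levels) in 50mM Tris acetate pH 7.5, 10mM Mg acetate, 0.01% Tween-20, 0.05% BSA; qHTS 6-point titration, ~60 µM downward; luminescence read.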
Rab9 prom act: qHTS Assay for Rab9 Promoter Activators; 2.8% of 320,000 active; Potency, µM (titrated, usually from 9.22 µM), most hits filed as activators; Huh7 Rab9 promoter-luciferase reporter, luminescence, 24 h; further: nearly all actives have a fitted effect of over 60% in size
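Luminescence from Amplite-detected luciferase (10 minutes, ambient) reports Rab9 promoter activation. Before that, stable Rab9-luciferase Huh7 cells (1500/well, reduced-serum OP-MEM I plus 10% FBS) were exposed to compound for 24 hours at 37C.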
Hits are given with their value; . = inactive; ? = inconclusive; / = no result shown; [ ] = remark or other dose. The call rests on the fitted dose curve; in most records, active means well fitted curve in the direction sought with a large enough effect; inconclusive means small, poorly fitted or top-dose-only effect, or another doubt; inactive means no such curve, though single readings can be large; an effect the other way counts as inactive or inconclusive.

SMILES	NPC1 promoter act	ELG1 DNA repair	ELG1 genotoxic	SMN2 splice up	FLuc modulator	Rab9 prom act
N#Cc1ccccc1CSc1nc2ccc(NC(=O)c3ccccc3C(=O)O)cc2s1	.	?	.	/	?	.
CCOC(=O)c1[nH]c2ccc(C)cc2c1N	2.2µM	?	?	11µM	5.4µM	2.5µM
NCCC[C@@H](CC(=O)N[C@@H]1CCCC[C@H]1C(=O)N[C@H](CC(=O)N[C@@H](CCC(=O)O)CC(=O)O)Cc1c[nH]c2ccccc12)NC(=O)C[C@H](CO)NC(=O)[C@@H]1CNCC[C@H]1N	/	/	/	.	/	/
O=[N+]([O-])c1ccc(S(=O)(=O)Nc2ccc(-c3ccc(N4CCOCC4)nn3)cc2)cc1	.	?	.	/	26.9µM	.
CC1(c2cccc(Br)c2)NC(=O)N(CC(=O)Nc2ccc3c(c2)OCO3)C1=O (stereo not given)	.	.	.	/	.	.
Cc1cccc(NC(=O)c2nc[nH]c2C(=O)NC2CCN(C(=O)OC(C)(C)C)CC2)c1	.	26µM	.	/	.	.
COc1cc(/C=N/N=C2/C(=O)Nc3ccccc32)ccc1O	.	?	?	.[1.84 µM]	6.7µM	.
COc1ccc(/C=N/c2c(-c3ccco3)nc3ccccn23)cc1OC	?	?	.	.	0.43µM	?
CCCc1cc(NCC2CCCO2)n2c(nc3ccccc32)c1C#N (stereo not given)	.	23µM	.	.	17µM	.
COc1ccc(NC(=O)c2cc(-c3ccccc3O)n[nH]2)cc1Cl	.	?	.	/	.	.[1.84 µM]
Cn1c2ccccc2c(=O)c2c(=O)n(C3CCCCC3)c(-c3cccs3)nc21	.	.	.	.	.	.
NC(=O)[C@H]1CC2(CC(c3cccc(NC(=O)COc4ccc(Cl)cc4)c3)=NO2)CN1C(=O)Cc1ccc([N+](=O)[O-])cc1 (stereo not given in full)	.	2.1µM	.	/	9.5µM	.
COc1ccc(O)c(C2=Nc3ccccc3N=C(c3ccccc3)C2)c1	.	?	.	?	.	.
Cc1cccc(-n2nnnc2SCC(=O)c2cc(C)n(Cc3ccco3)c2C)c1	.	.	.	.	.	.
COc1ccc(OC)c(NC(=O)C(Cc2ccccc2)NS(=O)(=O)c2ccc3c(c2)CCC(=O)N3)c1 (stereo not given)	/	/	/	.	.	/
Nc1ccc(N(S(=O)(=O)c2ccccc2)S(=O)(=O)c2ccccc2)c(Cl)c1	/	/	/	.[9.22 µM]	/	/
CC[C@]12c3[nH]c4cc(-c5ccco5)ccc4c3CCN1C(=O)[C@@H](CC(=O)NCCC1=CCCCC1)C[C@@H]2C(=O)N1CCN(C(=O)c2ccco2)CC1	/	?	.	/	/	/
Cn1ccsc1=NC(=O)c1ccc(Cl)cc1	?	?	?	14µM	17µM	?
Fc1ccc(COc2cccc(CNCc3ccncc3)c2)cc1	.	?	.	.	.	.
CCOC(=O)c1sc2nc(C)nc(NCc3ccc(F)cc3)c2c1C	.	7.3µM	.	/	.	.
CCOc1cc(C(=O)NCc2nc(-c3cccc(C)c3)no2)cc(OCC)c1OCC	/	/	/	.	.	/
COc1ccc(N(CC(=O)Nc2ccc3c(c2)OCO3)S(=O)(=O)c2ccc(C)cc2)cc1OC	.	26µM	.	/	.	.
O=C(Nc1ccc(O)cc1)c1cc2ccccc2c(=O)s1	3.98µM	?	.	/	?	?
Cc1ccccc1C(=O)Nc1ccc2c(c1)CCCN2C(=O)c1cccs1	.	?	.	/	.	.
COc1ccc(-c2noc(-c3ccccc3-c3ccccc3)n2)cc1	.	.	.	.	?	.
COc1cccc(/C=N/NC(=O)c2c(C)nc3ccc(Cl)cn23)c1O	.	?	.	/	.	.
O=C(/C=C/c1ccc(S(=O)(=O)N2CCOCC2)cc1)Nc1ccc(F)c(F)c1F	/	21µM	.	/	/	/
CN(C)c1c(F)cc(-c2nn[nH]n2)cc1F	.	?	.	/	15µM	.
O=C(Cn1nnc2ccccc21)NCc1ccccc1	2.2µM	?	7.3µM	11µM	13µM	3.2µM
S=c1nccc(-c2ccc3c(c2)CCO3)[nH]1	.	?	.	/	.	.
